A number with no mark means an inactive call. For part of these data: Results with a measured potency or affinity are listed apart. Activity calls are given as the source filed them.

The conditions of test [1]: Ebola virus entry assay, green fluorescence channel.
The conditions of test [2]: Ebola virus entry assay, blue channel fluorescence.
For test [3] the following is noted: Ebola virus entry assay, green fluorescence channel. The source holds these as a separate data set.
For test [4] the following is noted: Ebola virus entry assay, ratio channel readout.
For test [5] the following is noted: Ebola virus entry assay, blue channel fluorescence. This is another data set of the same source.
The conditions of test [6]: Ebola virus entry assay, ratio channel.
For test [7] the following is noted: Ebola virus entry assay, green channel fluorescence.
For test [8] the following is noted: Ebola virus entry assay, blue channel fluorescence. The source holds these as a separate data set.
For test [9] the following is noted: Ebola virus entry assay, reporter ratio channel; AC50: Channel type: primary unless noted; outcome: Channel type: primary unless noted.
For test [10] the following is noted: Ebola virus entry assay, blue channel (ratio component).
For test [11] the following is noted: Ebola virus entry reporter assay, green channel fluorescence.
The conditions of test [12]: Ebola virus entry cell assay, ratio channel.
A short description of test [13]: Immunotoxin (HA22) sensitization/mitigation study. Vehicle arm (PBS) (AID 1159510). Note: potency is the fitted concentration of half-maximal effect. Particulars: cancer cells viability with PBS vehicle (HA22 study); series mostly up to 46.1 µM.
A short description of test [14]: Immunotoxin (SS1P) sensitization/mitigation study. Vehicle arm (DMEM) (AID 1159513). Particulars: cell viability with vehicle (DMEM); series mostly up to 46.1 µM.
Throughout, for efficacy: 0% is about no effect.

As to `CCCCN1C[C@H](O)[C@@H](O)[C@H](O)[C@H]1CO`, in test [1], the efficacy is 19.9%. Besides, the result in test [2], in [3], in [4], in [5], in test [6] and in test [7] was inactive. Also, the call in [8], in test [9], in test [10], in test [11] and in [12] was inactive.

`Cc1[nH]c(=O)c(C#N)cc1-c1ccncc1`: in test [1], the efficacy is -19.3%. The result in test [2], in test [3], in test [4], in test [5], in [6] and in test [7] was inactive. In addition, the molecule was called inactive in [8], in [9], in test [10], in [11] and in test [12].

Consider `Cc1onc(-c2c(Cl)cccc2Cl)c1C(=O)N[C@@H]1C(=O)N2[C@@H]1SC(C)(C)[C@@H]2C(=O)O`, for which the efficacy in [1] is 26.4%. The molecule was called inactive in [2], in test [3], in test [4], in test [5], in [6] and in test [7]. Further, the outcome in test [8], in test [9], in [10], in test [11] and in [12] was inactive.

Consider `Cn1c(=O)c2c(ncn2CC(O)CO)n(C)c1=O` (configuration not stated), for which the efficacy in test [1] is -15%. Moreover, the result in [2], in test [3], in [4], in test [5], in test [6] and in test [7] was inactive. Further, the molecule was called inactive in test [8], in test [9], in test [10], in test [11] and in [12].

`CC(=O)N[C@@H](CS)C(=O)O`: the efficacy in test [1] was -17.9%. In addition, the outcome in test [2], in test [3], in test [4], in test [5], in test [6] and in test [7] was inactive. In addition, the outcome in [8], in test [9], in test [10], in test [11] and in test [12] was inactive.

`CCCCNc1ccc(C(=O)OCCOCCOCCOCCOCCOCCOCCOCCOCCOC)cc1`: the efficacy in test [1] was 14%. The call in test [2], in [3], in test [4], in test [5], in test [6] and in test [7] was inactive. Moreover, the molecule was classed as inactive in test [8], in test [9], in test [10], in test [11] and in test [12].

For `COc1cc(C(=O)NCc2ccc(OCCN(C)C)cc2)cc(OC)c1OC`, the efficacy in [1] is 33.3%. In addition, the molecule was classed as inactive in [2], in test [3], in test [4], in [5], in test [6] and in test [7]. Moreover, the molecule was classed as inactive in test [8], in test [9], in test [10], in test [11] and in [12].

Consider `CCCc1cc(=O)[nH]c(=S)[nH]1`, for which the efficacy in [1] is 10.6%. Moreover, the call in [2], in [3], in [4], in test [5], in [6] and in test [7] was inactive. Also, the outcome in test [8], in test [9], in [10], in test [11] and in test [12] was inactive.

Take `CCCC(=O)Nc1ccc(OCC(O)CNC(C)C)c(C(C)=O)c1` (configuration not stated): the efficacy in test [1] was 8.06%. Besides, the molecule was classed as inactive in test [2], in test [3], in test [4], in [5], in test [6] and in test [7]. Besides, the call in [8], in test [9], in test [10], in test [11] and in test [12] was inactive.

Take `NS(=O)(=O)c1cc2c(cc1C(F)(F)F)NCNS2(=O)=O`: the efficacy in test [1] was -34.5%. Moreover, the result in test [2], in test [3], in [4], in [5], in [6] and in test [7] was inactive. For the same molecule, the outcome in test [8], in test [9], in [10], in test [11] and in [12] was inactive.

`O[C@@H]1CO[C@H]2[C@@H]1OC[C@@H]2O`: the efficacy in [1] is 15.8%. Moreover, the call in test [2], in [3], in [4], in test [5], in test [6] and in test [7] was inactive. In addition, the molecule was called inactive in [8], in [9], in test [10], in [11] and in [12].

With `O=P(O)(O)C(O)(Cc1cccnc1)P(=O)(O)O`, in test [1], the efficacy is -17.5%. Moreover, the result in test [2], in test [3], in test [4], in test [5], in test [6] and in [7] was inactive. Besides, the molecule was classed as inactive in [8], in test [9], in test [10], in test [11] and in test [12].

In the case of `COc1ccc2nc(S(=O)Cc3ncc(C)c(OC)c3C)[nH]c2c1` (configuration not stated), the efficacy in [1] is 22.2%. Further, the outcome in test [2], in [3], in test [4], in [5], in test [6] and in [7] was inactive. Besides, the molecule was called inactive in [8], in [9], in test [10], in test [11] and in test [12]. Besides, the Potency entry in test [13] and in [14] was “inactive” each time.

As for `Nc1nnc(-c2cccc(Cl)c2Cl)c(N)n1`, the efficacy in test [1] was -18.2%. The molecule was classed as inactive in test [2], in test [3], in [4], in test [5], in test [6] and in [7]. Further, the outcome in test [8], in test [9], in [10], in test [11] and in test [12] was inactive.

In the case of `C[C@@H]1C[C@H]2[C@@H]3CCC4=CC(=O)C=C[C@]4(C)[C@@]3(F)[C@@H](O)C[C@]2(C)[C@@]1(O)C(=O)CO`, in test [1], the efficacy is -13.7%. Besides, the molecule was called inactive in test [2], in test [3], in test [4], in test [5], in test [6] and in [7]. The outcome in test [8], in test [9], in test [10], in [11] and in test [12] was inactive.

In the case of `Cc1oncc1C(=O)Nc1ccc(C(F)(F)F)cc1`, in test [1], the efficacy is -17.5%. The call in test [2], in test [3], in test [4], in test [5], in test [6] and in [7] was inactive. Besides, the outcome in [8], in test [9], in [10], in [11] and in test [12] was inactive. Further, in test [13], the Potency is 20.9 µM (active).

Regarding `NCCC(O)(P(=O)(O)O)P(=O)(O)O`, the efficacy in test [1] is -9.39%. For the same molecule, the molecule was classed as inactive in test [2], in test [3], in test [4], in [5], in test [6] and in test [7]. Further, the result in test [8], in test [9], in [10], in [11] and in [12] was inactive.

Values taken from PubChem BioAssay (NCATS).
